Measured values from the supplement of paper PMC12067093, “Discovery and optimisation of a covalent ligand for TRIM25 and its application to targeted protein ubiquitination” (Chemical Science, 2025).
Targets with the largest changes are over-represented here; the source holds about 21,000 in all.

Compound: Cc1cc(ccc1-c1ccccc1)C(=O)N1CCCN(CC1)C(=O)CCl [compound 10]
Assay: probe-labelled cysteine peptide fold change vs DMSO (competition) (log2 fold change); higher = less target engagement (more negative = stronger competition)
Settings: 10 µM; THP-1; incubation time: 4 h
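Also: competitive profiling in live THP-1 cells: cysteine peptides tagged with an iodoacetamide desthiobiotin (IA-DTB) probe, intensity after compound treatment relative to DMSO-treated cells.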

Sequence of UniProt P0DPI2 (P0DPI2 whole entry, looked up): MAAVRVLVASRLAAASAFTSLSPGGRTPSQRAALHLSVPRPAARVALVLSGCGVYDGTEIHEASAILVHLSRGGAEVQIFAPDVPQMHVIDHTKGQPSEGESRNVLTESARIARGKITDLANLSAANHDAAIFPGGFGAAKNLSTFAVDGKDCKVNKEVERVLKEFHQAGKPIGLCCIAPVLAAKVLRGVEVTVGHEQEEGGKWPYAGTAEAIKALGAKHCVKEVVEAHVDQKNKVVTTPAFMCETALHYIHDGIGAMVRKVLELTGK
Sequence of UniProt P50440 (P50440 whole entry, looked up): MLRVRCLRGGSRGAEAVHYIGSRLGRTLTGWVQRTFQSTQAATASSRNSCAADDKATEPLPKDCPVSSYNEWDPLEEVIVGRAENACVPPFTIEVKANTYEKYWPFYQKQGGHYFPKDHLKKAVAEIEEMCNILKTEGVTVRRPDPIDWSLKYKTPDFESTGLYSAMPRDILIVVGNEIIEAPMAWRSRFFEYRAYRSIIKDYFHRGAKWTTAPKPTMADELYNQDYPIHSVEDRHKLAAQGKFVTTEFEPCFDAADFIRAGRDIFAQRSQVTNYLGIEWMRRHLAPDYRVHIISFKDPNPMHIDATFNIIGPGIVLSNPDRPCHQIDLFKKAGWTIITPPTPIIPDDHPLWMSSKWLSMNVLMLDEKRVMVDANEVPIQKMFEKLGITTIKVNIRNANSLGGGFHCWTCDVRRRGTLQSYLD
Sequence of UniProt Q969Y2 (Q969Y2 whole entry, looked up): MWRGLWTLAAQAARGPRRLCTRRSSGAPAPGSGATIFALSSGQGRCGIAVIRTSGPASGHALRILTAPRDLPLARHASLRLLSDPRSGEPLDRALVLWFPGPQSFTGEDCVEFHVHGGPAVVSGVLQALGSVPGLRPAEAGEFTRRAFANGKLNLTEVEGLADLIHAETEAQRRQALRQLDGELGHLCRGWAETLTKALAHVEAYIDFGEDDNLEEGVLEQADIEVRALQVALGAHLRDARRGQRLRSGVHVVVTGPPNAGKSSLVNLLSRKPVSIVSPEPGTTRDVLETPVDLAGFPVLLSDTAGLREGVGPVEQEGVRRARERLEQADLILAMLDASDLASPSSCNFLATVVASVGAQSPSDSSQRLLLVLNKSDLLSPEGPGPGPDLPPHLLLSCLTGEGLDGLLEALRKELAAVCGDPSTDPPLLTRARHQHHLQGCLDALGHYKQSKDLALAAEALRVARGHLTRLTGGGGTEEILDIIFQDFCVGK
Sequence of UniProt P04222 (P04222 whole entry, looked up): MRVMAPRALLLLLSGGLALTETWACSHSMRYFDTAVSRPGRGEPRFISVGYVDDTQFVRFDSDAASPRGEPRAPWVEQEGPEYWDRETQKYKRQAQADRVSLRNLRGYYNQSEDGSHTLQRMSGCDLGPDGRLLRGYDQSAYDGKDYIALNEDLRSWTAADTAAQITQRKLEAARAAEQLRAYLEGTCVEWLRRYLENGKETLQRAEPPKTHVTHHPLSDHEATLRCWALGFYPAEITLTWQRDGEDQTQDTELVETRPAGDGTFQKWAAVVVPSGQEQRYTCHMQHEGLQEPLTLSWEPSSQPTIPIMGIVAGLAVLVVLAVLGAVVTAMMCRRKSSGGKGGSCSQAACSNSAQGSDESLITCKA
Sequence of UniProt P56524 (P56524 whole entry, looked up): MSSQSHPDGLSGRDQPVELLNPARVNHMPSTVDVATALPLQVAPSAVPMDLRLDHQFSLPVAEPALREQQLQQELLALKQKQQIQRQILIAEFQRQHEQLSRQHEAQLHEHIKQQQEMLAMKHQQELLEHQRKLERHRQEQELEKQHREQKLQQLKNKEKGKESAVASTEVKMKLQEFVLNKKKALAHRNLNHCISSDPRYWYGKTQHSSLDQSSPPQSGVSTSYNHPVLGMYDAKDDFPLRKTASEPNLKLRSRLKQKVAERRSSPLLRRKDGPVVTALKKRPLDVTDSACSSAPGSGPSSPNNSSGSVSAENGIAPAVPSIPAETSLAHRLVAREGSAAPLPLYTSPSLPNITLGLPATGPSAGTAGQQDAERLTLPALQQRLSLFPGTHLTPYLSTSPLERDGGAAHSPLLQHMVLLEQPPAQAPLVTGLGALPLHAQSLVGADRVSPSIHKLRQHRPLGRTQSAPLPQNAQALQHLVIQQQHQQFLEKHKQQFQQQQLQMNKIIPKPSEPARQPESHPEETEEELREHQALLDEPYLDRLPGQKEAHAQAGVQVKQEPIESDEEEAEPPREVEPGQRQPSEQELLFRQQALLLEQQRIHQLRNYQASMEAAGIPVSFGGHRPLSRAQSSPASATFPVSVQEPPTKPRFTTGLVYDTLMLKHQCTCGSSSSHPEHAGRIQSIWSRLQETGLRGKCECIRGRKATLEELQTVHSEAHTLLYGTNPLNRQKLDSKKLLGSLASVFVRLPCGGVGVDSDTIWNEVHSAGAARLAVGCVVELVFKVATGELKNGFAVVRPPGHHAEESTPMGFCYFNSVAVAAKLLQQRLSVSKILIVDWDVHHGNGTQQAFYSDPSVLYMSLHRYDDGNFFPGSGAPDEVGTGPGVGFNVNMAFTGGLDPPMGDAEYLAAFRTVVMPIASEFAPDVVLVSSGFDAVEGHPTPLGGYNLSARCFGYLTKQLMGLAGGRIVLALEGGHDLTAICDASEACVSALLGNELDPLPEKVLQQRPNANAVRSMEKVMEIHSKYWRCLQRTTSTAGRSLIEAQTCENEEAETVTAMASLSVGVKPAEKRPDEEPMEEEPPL
Sequence of UniProt P52790 (P52790 whole entry, looked up): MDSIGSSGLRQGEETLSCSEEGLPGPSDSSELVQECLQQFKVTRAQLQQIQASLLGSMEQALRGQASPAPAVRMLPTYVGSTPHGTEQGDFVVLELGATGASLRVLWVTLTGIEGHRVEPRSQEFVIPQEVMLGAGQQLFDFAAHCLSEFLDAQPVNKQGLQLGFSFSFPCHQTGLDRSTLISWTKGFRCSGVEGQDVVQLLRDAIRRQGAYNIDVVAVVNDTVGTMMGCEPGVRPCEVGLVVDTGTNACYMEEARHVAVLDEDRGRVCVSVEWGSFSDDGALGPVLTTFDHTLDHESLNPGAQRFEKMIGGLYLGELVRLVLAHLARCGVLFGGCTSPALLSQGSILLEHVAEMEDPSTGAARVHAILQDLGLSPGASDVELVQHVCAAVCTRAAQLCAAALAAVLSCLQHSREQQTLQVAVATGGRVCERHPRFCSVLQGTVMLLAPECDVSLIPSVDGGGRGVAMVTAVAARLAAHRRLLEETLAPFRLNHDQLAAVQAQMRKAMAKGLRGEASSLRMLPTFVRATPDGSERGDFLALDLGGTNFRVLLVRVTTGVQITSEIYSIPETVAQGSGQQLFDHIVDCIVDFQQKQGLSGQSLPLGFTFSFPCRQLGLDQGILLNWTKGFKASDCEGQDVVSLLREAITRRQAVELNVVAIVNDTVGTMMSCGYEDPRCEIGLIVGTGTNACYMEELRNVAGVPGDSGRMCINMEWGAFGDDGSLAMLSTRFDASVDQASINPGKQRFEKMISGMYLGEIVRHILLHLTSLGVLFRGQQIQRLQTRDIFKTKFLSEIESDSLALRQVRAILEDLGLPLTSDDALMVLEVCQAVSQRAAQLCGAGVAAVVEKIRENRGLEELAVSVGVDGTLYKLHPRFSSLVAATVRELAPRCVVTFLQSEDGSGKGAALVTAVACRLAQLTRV
Sequence of UniProt P49841 (P49841 whole entry, looked up): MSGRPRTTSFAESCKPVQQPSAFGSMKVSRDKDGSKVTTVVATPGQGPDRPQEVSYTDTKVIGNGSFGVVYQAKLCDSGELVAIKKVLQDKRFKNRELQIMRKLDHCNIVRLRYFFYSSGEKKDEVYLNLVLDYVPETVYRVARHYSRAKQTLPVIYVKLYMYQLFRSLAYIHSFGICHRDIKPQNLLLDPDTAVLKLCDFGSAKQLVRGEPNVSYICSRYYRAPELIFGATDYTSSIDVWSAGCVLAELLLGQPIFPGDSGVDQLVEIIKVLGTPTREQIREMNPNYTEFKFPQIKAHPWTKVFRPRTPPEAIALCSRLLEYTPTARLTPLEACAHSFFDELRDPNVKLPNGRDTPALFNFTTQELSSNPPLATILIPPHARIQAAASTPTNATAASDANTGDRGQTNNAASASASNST
Sequence of UniProt Q9UBQ7 (Q9UBQ7 whole entry, looked up): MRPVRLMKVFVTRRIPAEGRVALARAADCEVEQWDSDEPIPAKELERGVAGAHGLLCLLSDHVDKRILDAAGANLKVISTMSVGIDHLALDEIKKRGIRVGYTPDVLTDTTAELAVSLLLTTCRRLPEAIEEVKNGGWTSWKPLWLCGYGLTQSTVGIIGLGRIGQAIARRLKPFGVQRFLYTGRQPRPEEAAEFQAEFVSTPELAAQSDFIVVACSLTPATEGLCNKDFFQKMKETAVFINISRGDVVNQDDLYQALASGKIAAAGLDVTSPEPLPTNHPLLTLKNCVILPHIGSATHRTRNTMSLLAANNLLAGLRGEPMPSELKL
Sequence of UniProt P48507 (P48507 whole entry, looked up): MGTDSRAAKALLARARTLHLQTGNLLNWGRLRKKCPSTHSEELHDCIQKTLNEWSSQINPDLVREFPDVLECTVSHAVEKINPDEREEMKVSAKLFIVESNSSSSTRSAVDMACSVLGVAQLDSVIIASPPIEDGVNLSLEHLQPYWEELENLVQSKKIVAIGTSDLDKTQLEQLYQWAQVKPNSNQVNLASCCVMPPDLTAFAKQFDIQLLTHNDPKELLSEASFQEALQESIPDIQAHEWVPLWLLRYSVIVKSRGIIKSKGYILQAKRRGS
Sequence of UniProt P01100 (P01100 whole entry): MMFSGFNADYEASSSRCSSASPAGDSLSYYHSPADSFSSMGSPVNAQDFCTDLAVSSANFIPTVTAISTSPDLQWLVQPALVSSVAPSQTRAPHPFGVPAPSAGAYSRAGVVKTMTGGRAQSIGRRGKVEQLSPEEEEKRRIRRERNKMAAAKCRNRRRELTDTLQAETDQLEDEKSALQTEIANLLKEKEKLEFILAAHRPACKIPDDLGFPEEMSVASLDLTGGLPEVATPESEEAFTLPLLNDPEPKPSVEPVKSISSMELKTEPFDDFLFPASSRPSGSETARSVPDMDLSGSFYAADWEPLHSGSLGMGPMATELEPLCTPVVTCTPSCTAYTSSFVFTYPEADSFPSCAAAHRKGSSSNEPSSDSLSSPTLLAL

Target	probe-labelled cysteine peptide fold change
FOS_P01100_204_EKLEFILAAHRPACK (UniProt P01100)	0.0955
GEMIN5_Q8TEQ6_1421_NEPEVEAEQPLCSSQSQCK (UniProt Q8TEQ6)	0.068
GATD3B_A0A0B4J2D5_176+177_EFHQAGKPIGLCCIAPVLAAK<|>GATD3A_P0DPI2_176+177_EFHQAGKPIGLCCIAPVLAAK (UniProt P0DPI2)	-1.14
GNL1_P36915_365_YKDGVVTIGCVGFPNVGK (UniProt P36915)	-0.0143
HLA-C_P04222_345+364_GGSCSQAASSNSAQGSDESLIACKA (UniProt P04222)	-0.638
HDAC4_P56524_777_LAVGCVVELVFK (UniProt P56524)	0.157
FTSJ3_Q8IY81_293_VCCQDIR (UniProt Q8IY81)	0.217
HELZ_P42694_100_AVLCCMQLK (UniProt P42694)	-0.406
FSCN1_Q16658_226_VAFRDCEGR (UniProt Q16658)	-0.244
GNAI2_P04899_326_EIYTHFTCATDTK (UniProt P04899)	0.0663
GATM_P50440_50_NSCAADDK (UniProt P50440)	-0.478
HBS1L_Q9Y450_84_LYSCLDHMR (UniProt Q9Y450)	0.0793
GIT1_Q9Y2X7_576_KGVSASAVPFTPSSPLLSCSQEGSR (UniProt Q9Y2X7)	-0.316
GSDMD_P57764_38_RVVQELDHGGEFIPVTSLQSSTGFQPYCLVVR (UniProt P57764)	0.275
GCLM_P48507_35+46_CPSTHSEELHDCIQK (UniProt P48507)	-0.112
GRHPR_Q9UBQ7_29_AADCEVEQWDSDEPIPAK (UniProt Q9UBQ7)	-0.563
FKBP3_Q00688_133_KGDVVHCWYTGTLQDGTVFDTNIQTSAK (UniProt Q00688)	0.106
GSK3B_P49841_335_LTPLEACAHSFFDELRDPNVK (UniProt P49841)	0.133
HAUS6_Q7Z4H7_662_VISDCECVPQK (UniProt Q7Z4H7)	0.0385
HERC2_O95714_1201_ERDDHEELAWPGIMESFFTGQNCR (UniProt O95714)	-0.0998
GTPBP3_Q969Y2_188_QLDGELGHLCR (UniProt Q969Y2)	-0.0966
GATD1_Q8NB37_94_YHALLIPSCPGALTDLASSGSLAR (UniProt Q8NB37)	0.0159
FKBP8_Q14318_274_CLNNLAASQLK (UniProt Q14318)	0.0653
HDAC5_Q9UQL6_982_CFGHLTR (UniProt Q9UQL6)	0.138
HINT3_Q9NQE9_66+73_QDPGTELLHCENEDLICFK (UniProt Q9NQE9)	-0.386
GFM2_Q969S9_248_LLWNCNSNDGK (UniProt Q969S9)	-0.353
HK3_P52790_190_CSGVEGQDVVQLLR (UniProt P52790)	0.199
GFI1_Q99684_155_GAGLGLFCEPAPEPGHPAALYGPK (UniProt Q99684)	-0.225

Same assay, conditions: 50 µM; THP-1; incubation time: 4 h

Target	probe-labelled cysteine peptide fold change
FOS_P01100_204_EKLEFILAAHRPACK (UniProt P01100)	1.53
GEMIN5_Q8TEQ6_1421_NEPEVEAEQPLCSSQSQCK (UniProt Q8TEQ6)	-0.124
GATD3B_A0A0B4J2D5_176+177_EFHQAGKPIGLCCIAPVLAAK<|>GATD3A_P0DPI2_176+177_EFHQAGKPIGLCCIAPVLAAK (UniProt P0DPI2)	-2.38
GNL1_P36915_365_YKDGVVTIGCVGFPNVGK (UniProt P36915)	-0.869
HLA-C_P04222_345+364_GGSCSQAASSNSAQGSDESLIACKA (UniProt P04222)	-1.66
HDAC4_P56524_777_LAVGCVVELVFK (UniProt P56524)	0.082
FTSJ3_Q8IY81_293_VCCQDIR (UniProt Q8IY81)	-0.481
HELZ_P42694_100_AVLCCMQLK (UniProt P42694)	-1.27
FSCN1_Q16658_226_VAFRDCEGR (UniProt Q16658)	-0.563
GNAI2_P04899_326_EIYTHFTCATDTK (UniProt P04899)	-0.0637
GATM_P50440_50_NSCAADDK (UniProt P50440)	-1.27
HBS1L_Q9Y450_84_LYSCLDHMR (UniProt Q9Y450)	-0.0662
GIT1_Q9Y2X7_576_KGVSASAVPFTPSSPLLSCSQEGSR (UniProt Q9Y2X7)	-0.788
GSDMD_P57764_38_RVVQELDHGGEFIPVTSLQSSTGFQPYCLVVR (UniProt P57764)	-0.375
GCLM_P48507_35+46_CPSTHSEELHDCIQK (UniProt P48507)	-0.843
GRHPR_Q9UBQ7_29_AADCEVEQWDSDEPIPAK (UniProt Q9UBQ7)	-0.167
FKBP3_Q00688_133_KGDVVHCWYTGTLQDGTVFDTNIQTSAK (UniProt Q00688)	-0.0529
GSK3B_P49841_335_LTPLEACAHSFFDELRDPNVK (UniProt P49841)	0.0393
HAUS6_Q7Z4H7_662_VISDCECVPQK (UniProt Q7Z4H7)	-0.547
HERC2_O95714_1201_ERDDHEELAWPGIMESFFTGQNCR (UniProt O95714)	-0.244
GTPBP3_Q969Y2_188_QLDGELGHLCR (UniProt Q969Y2)	-0.00935
GATD1_Q8NB37_94_YHALLIPSCPGALTDLASSGSLAR (UniProt Q8NB37)	-0.00276
FKBP8_Q14318_274_CLNNLAASQLK (UniProt Q14318)	-0.0462
HDAC5_Q9UQL6_982_CFGHLTR (UniProt Q9UQL6)	-0.104
HINT3_Q9NQE9_66+73_QDPGTELLHCENEDLICFK (UniProt Q9NQE9)	-0.532
GFM2_Q969S9_248_LLWNCNSNDGK (UniProt Q969S9)	-0.937
HK3_P52790_190_CSGVEGQDVVQLLR (UniProt P52790)	-0.106
GFI1_Q99684_155_GAGLGLFCEPAPEPGHPAALYGPK (UniProt Q99684)	1.62
